The supplement of paper PMC7411054

Columns and labels:
Experiment in all cases: phenotypically active (imaging signature differs from DMSO and reproducible) at any of 0.3-9 uM (binary (1 = active, 0 = inactive)); higher = active
Details in all cases: treatment time: 24 h
A549-ACTB-RAB5A = system: A549-ACTB-RAB5A
Method in brief: (§1)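 Cells from fifteen gene-edited reporter lines (A549, HepG2 and WPMY1) were treated for 24 h at 0.3, 1, 3 or 9 µM and imaged live, four wells per condition. Features were normalised per well to solvent control wells. A condition deviated if ≥3 of 4 wells passed the 95th percentile of control Euclidean distances and was reproducible if its median replicate Pearson correlation beat the 95th percentile of non-replicates; phenotypic activity needed both.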

A549-CANX-COX4 = system: A549-CANX-COX4
Method in brief: as §1

A549-GM130-SQSTM1 = system: A549-GM130-SQSTM1
Method in brief: as §1

A549-TP53BP1-CLTA = system: A549-TP53BP1-CLTA
Method in brief: as §1

A549-TUBA1B-RELA = system: A549-TUBA1B-RELA
Method in brief: as §1

HepG2-ACTB-RAB5A = system: HepG2-ACTB-RAB5A
Method in brief: as §1

HepG2-CANX-COX4 = system: HepG2-CANX-COX4
Method in brief: as §1

HepG2-GM130-SQSTM1 = system: HepG2-GM130-SQSTM1
Method in brief: as §1

HepG2-TP53BP1-CLTA = system: HepG2-TP53BP1-CLTA
Method in brief: as §1

HepG2-TUBA1B-RELA = system: HepG2-TUBA1B-RELA
Method in brief: as §1

WPMY1-ACTB-RAB5A = system: WPMY1-ACTB-RAB5A
Method in brief: as §1

WPMY1-CANX-COX4 = system: WPMY1-CANX-COX4
Method in brief: as §1

WPMY1-GM130-SQSTM1 = system: WPMY1-GM130-SQSTM1
Method in brief: as §1

WPMY1-TP53BP1-CLTA = system: WPMY1-TP53BP1-CLTA
Method in brief: as §1

WPMY1-TUBA1B-RELA = system: WPMY1-TUBA1B-RELA
Method in brief: as §1

Measured: phenotypically active

C[C@H](NCCc1ccc(O)cc1)[C@H](O)c1ccc(O)cc1 [ritodrine]
inactive: A549-ACTB-RAB5A 0 | A549-CANX-COX4 0 | A549-GM130-SQSTM1 0 | A549-TP53BP1-CLTA 0 | A549-TUBA1B-RELA 0 | HepG2-ACTB-RAB5A 0 | HepG2-CANX-COX4 0 | HepG2-GM130-SQSTM1 0 | HepG2-TP53BP1-CLTA 0 | HepG2-TUBA1B-RELA 0 | WPMY1-ACTB-RAB5A 0 | WPMY1-CANX-COX4 0 | WPMY1-GM130-SQSTM1 0 | WPMY1-TP53BP1-CLTA 0 | WPMY1-TUBA1B-RELA 0

C[N+]1(C)[C@@H]2C[C@@H](OC(=O)C(O)(c3cccs3)c3cccs3)C[C@H]1[C@@H]1O[C@@H]12 [Tiotropium bromide]
inactive: A549-ACTB-RAB5A 0 | A549-CANX-COX4 0 | A549-GM130-SQSTM1 0 | A549-TP53BP1-CLTA 0 | A549-TUBA1B-RELA 0 | HepG2-ACTB-RAB5A 0 | HepG2-CANX-COX4 0 | HepG2-GM130-SQSTM1 0 | HepG2-TP53BP1-CLTA 0 | HepG2-TUBA1B-RELA 0 | WPMY1-ACTB-RAB5A 0 | WPMY1-CANX-COX4 0 | WPMY1-GM130-SQSTM1 0 | WPMY1-TP53BP1-CLTA 0 | WPMY1-TUBA1B-RELA 0

COc1cc2ncnc(Oc3cccc(NC(=O)Nc4cc(C(C)(C)C(F)(F)F)on4)c3)c2cc1OC
inactive: A549-ACTB-RAB5A 0 | A549-CANX-COX4 0 | A549-GM130-SQSTM1 0 | A549-TP53BP1-CLTA 0 | A549-TUBA1B-RELA 0 | HepG2-ACTB-RAB5A 0 | HepG2-CANX-COX4 0 | HepG2-GM130-SQSTM1 0 | HepG2-TP53BP1-CLTA 0 | HepG2-TUBA1B-RELA 0 | WPMY1-ACTB-RAB5A 0 | WPMY1-CANX-COX4 0 | WPMY1-GM130-SQSTM1 0 | WPMY1-TP53BP1-CLTA 0 | WPMY1-TUBA1B-RELA 0

Cn1cccc1/C=C1\C(=O)NC(=O)c2ccccc21
inactive: A549-ACTB-RAB5A 0 | A549-CANX-COX4 0 | A549-GM130-SQSTM1 0 | A549-TP53BP1-CLTA 0 | A549-TUBA1B-RELA 0 | HepG2-ACTB-RAB5A 0 | HepG2-CANX-COX4 0 | HepG2-GM130-SQSTM1 0 | HepG2-TP53BP1-CLTA 0 | HepG2-TUBA1B-RELA 0 | WPMY1-ACTB-RAB5A 0 | WPMY1-CANX-COX4 0 | WPMY1-GM130-SQSTM1 0 | WPMY1-TP53BP1-CLTA 0 | WPMY1-TUBA1B-RELA 0

O=C1CCc2c(ccc3ccccc23)O1 [Splitomicin]
inactive: A549-ACTB-RAB5A 0 | A549-CANX-COX4 0 | A549-GM130-SQSTM1 0 | A549-TP53BP1-CLTA 0 | A549-TUBA1B-RELA 0 | HepG2-ACTB-RAB5A 0 | HepG2-CANX-COX4 0 | HepG2-GM130-SQSTM1 0 | HepG2-TP53BP1-CLTA 0 | HepG2-TUBA1B-RELA 0 | WPMY1-ACTB-RAB5A 0 | WPMY1-CANX-COX4 0 | WPMY1-GM130-SQSTM1 0 | WPMY1-TP53BP1-CLTA 0 | WPMY1-TUBA1B-RELA 0

CC(=O)Oc1ccccc1C(=O)O [aspirin]
inactive: A549-ACTB-RAB5A 0 | A549-CANX-COX4 0 | A549-GM130-SQSTM1 0 | A549-TP53BP1-CLTA 0 | A549-TUBA1B-RELA 0 | HepG2-ACTB-RAB5A 0 | HepG2-CANX-COX4 0 | HepG2-GM130-SQSTM1 0 | HepG2-TP53BP1-CLTA 0 | HepG2-TUBA1B-RELA 0 | WPMY1-ACTB-RAB5A 0 | WPMY1-CANX-COX4 0 | WPMY1-GM130-SQSTM1 0 | WPMY1-TP53BP1-CLTA 0 | WPMY1-TUBA1B-RELA 0

CC(C)[N@+]1(C)[C@@H]2CC[C@H]1C[C@@H](OC(=O)C(CO)c1ccccc1)C2 (stereo not given in full) [ipratropium]
inactive: A549-ACTB-RAB5A 0 | A549-CANX-COX4 0 | A549-GM130-SQSTM1 0 | A549-TP53BP1-CLTA 0 | A549-TUBA1B-RELA 0 | HepG2-ACTB-RAB5A 0 | HepG2-CANX-COX4 0 | HepG2-GM130-SQSTM1 0 | HepG2-TP53BP1-CLTA 0 | HepG2-TUBA1B-RELA 0 | WPMY1-ACTB-RAB5A 0 | WPMY1-CANX-COX4 0 | WPMY1-GM130-SQSTM1 0 | WPMY1-TP53BP1-CLTA 0 | WPMY1-TUBA1B-RELA 0

O=C1N(c2ccccc2)c2ccccc2C1(Cc1ccncc1)Cc1ccncc1 [linopirdine]
inactive: A549-ACTB-RAB5A 0 | A549-CANX-COX4 0 | A549-GM130-SQSTM1 0 | A549-TP53BP1-CLTA 0 | A549-TUBA1B-RELA 0 | HepG2-ACTB-RAB5A 0 | HepG2-CANX-COX4 0 | HepG2-GM130-SQSTM1 0 | HepG2-TP53BP1-CLTA 0 | HepG2-TUBA1B-RELA 0 | WPMY1-ACTB-RAB5A 0 | WPMY1-CANX-COX4 0 | WPMY1-GM130-SQSTM1 0 | WPMY1-TP53BP1-CLTA 0 | WPMY1-TUBA1B-RELA 0

Cc1n[nH]c(=O)[nH]c1=O [Azathymine, 6]
inactive: A549-ACTB-RAB5A 0 | A549-CANX-COX4 0 | A549-GM130-SQSTM1 0 | A549-TP53BP1-CLTA 0 | A549-TUBA1B-RELA 0 | HepG2-ACTB-RAB5A 0 | HepG2-CANX-COX4 0 | HepG2-GM130-SQSTM1 0 | HepG2-TP53BP1-CLTA 0 | HepG2-TUBA1B-RELA 0 | WPMY1-ACTB-RAB5A 0 | WPMY1-CANX-COX4 0 | WPMY1-GM130-SQSTM1 0 | WPMY1-TP53BP1-CLTA 0 | WPMY1-TUBA1B-RELA 0

CN(C)CCOC(=O)C(c1ccccc1)C1(O)CCCC1 (stereo not given) [cyclopentolate]
inactive: A549-ACTB-RAB5A 0 | A549-CANX-COX4 0 | A549-GM130-SQSTM1 0 | A549-TP53BP1-CLTA 0 | A549-TUBA1B-RELA 0 | HepG2-ACTB-RAB5A 0 | HepG2-CANX-COX4 0 | HepG2-GM130-SQSTM1 0 | HepG2-TP53BP1-CLTA 0 | HepG2-TUBA1B-RELA 0 | WPMY1-ACTB-RAB5A 0 | WPMY1-CANX-COX4 0 | WPMY1-GM130-SQSTM1 0 | WPMY1-TP53BP1-CLTA 0 | WPMY1-TUBA1B-RELA 0

C[C@]12CC[C@@H]3c4ccc(O)cc4CC[C@H]3[C@@H]1CC[C@@H]2O [estradiol]
inactive: A549-ACTB-RAB5A 0 | A549-CANX-COX4 0 | A549-GM130-SQSTM1 0 | A549-TP53BP1-CLTA 0 | A549-TUBA1B-RELA 0 | HepG2-ACTB-RAB5A 0 | HepG2-CANX-COX4 0 | HepG2-GM130-SQSTM1 0 | HepG2-TP53BP1-CLTA 0 | HepG2-TUBA1B-RELA 0 | WPMY1-ACTB-RAB5A 0 | WPMY1-CANX-COX4 0 | WPMY1-GM130-SQSTM1 0 | WPMY1-TP53BP1-CLTA 0 | WPMY1-TUBA1B-RELA 0

C#C[C@]1(O)CC[C@H]2[C@@H]3CCC4=Cc5oncc5C[C@]4(C)[C@H]3CC[C@@]21C [danazol]
inactive: A549-ACTB-RAB5A 0 | A549-CANX-COX4 0 | A549-GM130-SQSTM1 0 | A549-TP53BP1-CLTA 0 | A549-TUBA1B-RELA 0 | HepG2-ACTB-RAB5A 0 | HepG2-CANX-COX4 0 | HepG2-GM130-SQSTM1 0 | HepG2-TP53BP1-CLTA 0 | HepG2-TUBA1B-RELA 0 | WPMY1-ACTB-RAB5A 0 | WPMY1-CANX-COX4 0 | WPMY1-GM130-SQSTM1 0 | WPMY1-TP53BP1-CLTA 0 | WPMY1-TUBA1B-RELA 0
